Test results: the supplement of paper PMC9433436
± gives the standard deviation of the averaged measurements. Whole data set: some 4,100 sequences, median “relative kcat/Km (krel) vs genomic leader AAAGAU” near 1.7, cut for the highest 2% near 6.5. This excerpt belongs to a sample that is enriched for the highest values.

Target: T1, E. coli RNase P holoenzyme (M1 P RNA + rnpA protein) (UniProt P0A7Y8)
T1 sequence: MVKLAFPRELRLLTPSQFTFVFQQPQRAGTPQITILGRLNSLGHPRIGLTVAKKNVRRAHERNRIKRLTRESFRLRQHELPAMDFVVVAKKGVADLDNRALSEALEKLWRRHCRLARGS
Test: relative kcat/Km (krel) vs genomic leader AAAGAU (relative (reference leader = 1)); higher = faster RNase P cleavage
Description: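 HTS-Kin: a pool of ptRNA-Met (21C construct) with all 4096 combinations of 5' leader nucleotides N(-6) to N(-1) was processed in vitro by E. coli RNase P (P RNA + rnpA/C5 protein) under multiple-turnover conditions at 37 C, pH 8, 17.5 mM MgCl2. Residual substrate was Illumina-sequenced at several fractions reacted, and relative kcat/Km (krel) was computed by internal competition kinetics, calibrated to the genomic leader (AAAGAU = 1). The listed hexamer is the varied N(-6)..N(-1) leader (DNA letters), and it sits between a fixed 5' stem-loop flank (GCAUGCACGAAAGUGCGUGCUAUGAA) and the mature tRNA-Met starting GGCUACGUAGCUCAGUUGG. Two technical replicates are averaged.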

[1] = fraction of substrate reacted: ~9-10% (9.79% repeat 1, 9.1% repeat 2)
[2] = fraction of substrate reacted: ~13-16% (15.68% repeat 1, 13.17% repeat 2)
[3] = fraction of substrate reacted: ~26-29% (28.66% repeat 1, 26.4% repeat 2)

| Sequence | relative kcat/Km [1] | relative kcat/Km [2] | relative kcat/Km [3] |
| --- | --- | --- | --- |
| TATCGA | 3.95 ± 1.2 | 4.7 ± 0.84 | 6.39 ± 2.6 |
| CCATAA | 3.55 ± 1.6 | 2.67 ± 0.37 | 3.58 ± 0.78 |
| CGAAGA | 1.79 ± 0.84 | 2.39 ± 1 | 3.52 ± 0.96 |
| CTTATT | 2.42 ± 1 | 2.76 ± 0.34 | 3.73 ± 1.6 |
| AGTGAA | 2.54 ± 0.25 | 2.23 ± 0.96 | 3.35 ± 1.5 |
| GCAAAT | 2.24 ± 0.9 | 2.01 ± 0.39 | 1.93 ± 0.58 |
| ATCCTT | 3.24 ± 1.5 | 4.36 ± 0.24 | 5.37 ± 2.3 |
| TCGGAA | 1.2 ± 1.2 | 1.23 ± 0.93 | 1.33 ± 0.09 |
| ACCCGC | 3.03 ± 1.8 | 3.51 ± 0.3 | 4.87 ± 1.5 |
| CTCGAA | 4.31 ± 0.54 | 6.4 ± 1.7 | 8.12 ± 3.5 |
| ATCTTC | 3.23 ± 1.1 | 4.36 ± 0.71 | 6.11 ± 2.2 |
| GTCTTC | 4.4 ± 1.6 | 5.61 ± 1.7 | 8.18 ± 3.4 |
| CTCTGG | 0.652 ± 0.17 | – | 1.31 ± 0.49 |
| TGCTGT | – | 0.877 ± 0.71 | 1.11 ± 1.1 |
| CTCTAG | 3.37 ± 2.2 | 3.41 ± 0.89 | 5.82 ± 2 |
| ACGACA | 1.74 ± 0.19 | 1.62 ± 0.86 | 1.9 ± 0.45 |
| GTCTGG | – | 0.567 ± 0.54 | 0.916 ± 0.067 |
| TCCGCT | 2.17 ± 0.033 | 2.55 ± 2 | 3.65 ± 1.5 |
| TCTAAG | 2.04 ± 1.6 | 1.47 ± 0.52 | 2.47 ± 0.27 |
| GGCTTT | 2.05 ± 0.44 | 1.76 ± 0.074 | 2.15 ± 0.52 |
| CGTCAC | 4.5 ± 2.1 | 5.37 ± 0.7 | 6.77 ± 2 |
| CTATAG | 2.47 ± 1.2 | 1.823 ± 0.012 | 3.4 ± 0.44 |
| TTCCCA | 2.74 ± 1.8 | 4.27 ± 0.3 | 4.97 ± 1.5 |
| GACGCT | 2.24 ± 0.19 | 2.17 ± 0.8 | 3.11 ± 1.4 |
| TAATTC | 2.12 ± 1.6 | 2.45 ± 0.42 | 3.22 ± 0.89 |
| GGGTTC | 0.445 ± 0.035 | 0.916 ± 0.37 | 0.82 ± 0.16 |

| Sequence | relative kcat/Km [1] | relative kcat/Km [2] | relative kcat/Km [3] |
| --- | --- | --- | --- |
| TATTCC | 2.05 ± 0.31 | 2.87 ± 0.33 | 3.57 ± 1.4 |
| TCTTCA | 2.36 ± 1.3 | 1.88 ± 0.27 | 2.49 ± 0.68 |
| AAAATC | 2.07 ± 0.94 | 1.14 ± 0.28 | 1.37 ± 0.15 |
| ATCTCC | 3.67 ± 0.85 | 4.83 ± 1.4 | 6.39 ± 2.9 |
| GAAACG | – | – | 0.784 ± 0.096 |
| ACTGTC | 1.77 ± 1.3 | 0.935 ± 0.31 | 1.12 ± 0.25 |
| ATTTAT | 3.82 ± 1.8 | 4.84 ± 0.46 | 7.02 ± 3 |
| CGCGTA | 2.07 ± 0.78 | 1.48 ± 0.56 | 2.18 ± 0.99 |
| TGGAGG | – | – | 0.887 ± 0.34 |
| GTATAA | 3.41 ± 1.2 | 4.18 ± 0.35 | 5.6 ± 2 |
| TCTCAC | 3.41 ± 1.3 | 4.45 ± 1.3 | 6.16 ± 2.3 |
| GAAGGT | – | – | 1.31 ± 0.065 |
| GTCTAG | 3.54 ± 2.5 | 3.25 ± 0.17 | 5.81 ± 1.6 |
| CGATGC | 2.88 ± 0.51 | 2.7 ± 1.8 | 4.03 ± 1.4 |
| ACTCAC | 2.6 ± 1.1 | 2.87 ± 0.13 | 4.43 ± 1.7 |
| AACACT | 1.88 ± 1.1 | 2.41 ± 0.39 | 3.76 ± 0.87 |
| GTCACA | 3.73 ± 1.8 | 4.78 ± 1.1 | 7.01 ± 2.5 |
| TTCAAA | 4.87 ± 2.9 | 6.52 ± 1.5 | 9.38 ± 3.5 |
| CTTTTA | 2.68 ± 0.65 | 2.79 ± 0.91 | 3.18 ± 1.2 |
| GCCTGG | – | – | 0.776 ± 0.2 |
| AAGTAC | 3.18 ± 1.6 | 3.53 ± 0.57 | 4.86 ± 1.7 |
| GCCCGG | 0.406 ± 0.099 | – | 0.437 ± 0.31 |
| GGGCTT | – | – | 0.481 ± 0.22 |
| TCCCAA | 4.73 ± 3.1 | 4.63 ± 0.2 | 6.94 ± 2.3 |
| TCTCGG | 1.19 ± 1.1 | 0.684 ± 0.45 | 1.04 ± 0.15 |
| CACCAC | 3.5 ± 0.91 | 3.81 ± 1.5 | 5.55 ± 2.2 |

| Sequence | relative kcat/Km [1] | relative kcat/Km [2] | relative kcat/Km [3] |
| --- | --- | --- | --- |
| GATACC | – | 1.49 ± 0.64 | 1.67 ± 0.033 |
| TTAGGG | 0.357 ± 0.048 | 1.11 ± 0.86 | 2.15 ± 2.1 |
| TACGTT | 1.82 ± 0.88 | 1.95 ± 0.067 | 2.61 ± 1 |
| GTGCAA | 1.89 ± 1.4 | 1.25 ± 0.53 | 1.32 ± 0.22 |
| TGTTGA | 2.15 ± 0.44 | 3.32 ± 1.3 | 5.59 ± 2.1 |
| GGCCGA | 1.949 ± 0.015 | 2.42 ± 0.35 | 3.95 ± 1.3 |
| CCCTGC | 2.87 ± 1.4 | 3.39 ± 0.2 | 5.06 ± 1.6 |
| TCCGCA | 4.56 ± 2.3 | 5.02 ± 0.26 | 6.95 ± 2.4 |
| CACCAT | 4.34 ± 1.2 | 4.72 ± 0.96 | 7.01 ± 2.9 |
| TACATT | 3.85 ± 1.4 | 5.11 ± 0.79 | 7.56 ± 3.7 |
| ATCACC | 3.18 ± 0.62 | 3.68 ± 1 | 5.67 ± 2 |
| AAATAA | 2.68 ± 1.5 | 2.92 ± 0.98 | 3.44 ± 1.2 |
| TTCAAC | 4.99 ± 1.6 | 6.12 ± 0.93 | 8.94 ± 3.2 |
| ACGGGT | – | – | 1.35 ± 0.62 |
| GTGTAC | 1.78 ± 0.16 | 2.012 ± 0.0038 | 3.45 ± 1 |
| TAGGGA | 0.803 ± 0.65 | – | – |
| TGCGCA | 2 ± 0.91 | 1.69 ± 0.53 | 2.46 ± 0.77 |
| GGAGAG | – | – | 1.19 ± 0.14 |
| CGCATG | – | – | 1.43 ± 0.34 |
| GTACAG | – | – | 1.99 ± 0.4 |
| TACAAC | 3.75 ± 1.9 | 5.24 ± 0.76 | 7.11 ± 3 |
| CGCCGT | 0.516 ± 0.5 | – | 1.06 ± 0.75 |
| GGCTAC | 1.69 ± 1.4 | 1.98 ± 0.51 | 2.81 ± 1.3 |
| CTTCAG | – | 1.26 ± 0.073 | 2.21 ± 0.1 |
| CCCATA | 2.83 ± 1.3 | 3.03 ± 0.6 | 4.43 ± 1.7 |
| CAACCC | 1.41 ± 0.43 | 1.26 ± 0.56 | 1.22 ± 0.096 |

| Sequence | relative kcat/Km [1] | relative kcat/Km [2] | relative kcat/Km [3] |
| --- | --- | --- | --- |
| TACTTG | – | 0.792 ± 0.45 | 2.68 ± 1.1 |
| TAGCTT | 1.84 ± 0.3 | 2.04 ± 0.21 | 2.8 ± 1.2 |
| TTCATT | 4.9 ± 1.8 | 6.77 ± 1.4 | 9.68 ± 4.2 |
| CTCATT | 3.69 ± 1.4 | 5.23 ± 0.62 | 7.36 ± 3 |
| GTGTAA | 1.31 ± 0.75 | 2.41 ± 1.1 | 2.94 ± 1.5 |
| CCTCTG | – | – | 1.47 ± 0.38 |
| TACTTC | 4.11 ± 1.8 | 4.99 ± 1.3 | 6.85 ± 2.9 |
| TCCAAG | 2.34 ± 1.2 | 1.77 ± 1.2 | 4.8 ± 1.6 |
| AGTCGG | – | 0.482 ± 0.36 | 1.03 ± 0.14 |
| CCTCCT | 2.08 ± 1.7 | 1.23 ± 0.17 | 1.29 ± 0.79 |
| GGAGCT | 1.22 ± 0.62 | 0.705 ± 0.57 | 1.64 ± 0.58 |
| GAGTTT | 1.6 ± 0.65 | 1.28 ± 0.17 | 2.05 ± 0.46 |
| TTATAT | 4.62 ± 2 | 5.95 ± 0.72 | 8.54 ± 4 |
| ACAGTT | 1.6 ± 1.2 | 1.27 ± 0.62 | 1.3 ± 0.82 |
| TTAGTG | – | – | 0.934 ± 0.09 |
| GTCATA | 4.4 ± 2 | 4.91 ± 0.65 | 7.54 ± 3 |
| TCTCAT | 3.52 ± 0.79 | 4.87 ± 1.2 | 6.39 ± 2.9 |
| CTAGTA | 1.32 ± 0.52 | 0.841 ± 0.56 | 1.69 ± 0.87 |
| GCGTAC | 2.64 ± 0.68 | 1.98 ± 0.25 | 3.77 ± 1.5 |
| GCGGAG | – | – | 0.583 ± 0.36 |
| GCCGAC | 2.64 ± 1.3 | 3.49 ± 0.69 | 5.36 ± 2.2 |
| CGACGT | – | 2.25 ± 1.1 | 2.36 ± 1.5 |
| ATCTGT | – | 1.3 ± 1.2 | 1.76 ± 1.5 |
| CACTGC | 3.89 ± 1.6 | 4.53 ± 1.3 | 6.06 ± 1.9 |
